In ChEMBL document CHEMBL1961873, “Compounds: GSK PKIS; Assays: Nanosyn kinase panel” (2012):

How the values were obtained:
[1] = target: Rho-associated protein kinase 1 (Homo sapiens) (UniProt Q13464); conditions: at 1 µM;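 note: reported values are mean percent inhibition of ROCK1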
[2] = target: Rho-associated protein kinase 2 (Homo sapiens) (UniProt O75116); conditions: at 0.1 µM
[3] = target: Rho-associated protein kinase 2 (Homo sapiens) (UniProt O75116); conditions: at 1 µM
[4] = target: Ribosomal protein S6 kinase alpha-1 (Homo sapiens) (UniProt Q15418); conditions: at 0.1 µM
[5] = target: Ribosomal protein S6 kinase alpha-1 (Homo sapiens) (UniProt Q15418); conditions: at 1 µM
[6] = target: Ribosomal protein S6 kinase alpha-3 (Homo sapiens) (UniProt P51812); conditions: at 0.1 µM
Ribosomal protein S6 kinase alpha-3 (Homo sapiens), sequence (P51812 whole entry): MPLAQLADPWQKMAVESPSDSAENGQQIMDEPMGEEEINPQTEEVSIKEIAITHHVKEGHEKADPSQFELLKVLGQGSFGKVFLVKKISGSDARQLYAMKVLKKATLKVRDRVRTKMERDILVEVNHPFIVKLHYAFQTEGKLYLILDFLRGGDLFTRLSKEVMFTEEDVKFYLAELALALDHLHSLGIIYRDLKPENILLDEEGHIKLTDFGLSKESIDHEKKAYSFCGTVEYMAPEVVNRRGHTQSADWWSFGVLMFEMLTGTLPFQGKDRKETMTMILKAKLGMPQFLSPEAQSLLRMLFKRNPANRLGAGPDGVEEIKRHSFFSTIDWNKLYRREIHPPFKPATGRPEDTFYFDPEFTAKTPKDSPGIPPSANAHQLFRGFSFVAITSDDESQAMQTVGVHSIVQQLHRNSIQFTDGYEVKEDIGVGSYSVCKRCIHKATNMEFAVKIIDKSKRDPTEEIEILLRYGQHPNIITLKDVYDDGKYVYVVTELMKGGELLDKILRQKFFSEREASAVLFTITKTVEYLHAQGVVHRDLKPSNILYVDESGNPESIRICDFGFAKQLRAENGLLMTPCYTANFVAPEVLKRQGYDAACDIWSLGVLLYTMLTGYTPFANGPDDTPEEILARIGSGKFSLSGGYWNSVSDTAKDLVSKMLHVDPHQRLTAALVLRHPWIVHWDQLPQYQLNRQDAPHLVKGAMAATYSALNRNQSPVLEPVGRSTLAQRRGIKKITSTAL

[7] = target: Ribosomal protein S6 kinase alpha-3 (Homo sapiens) (UniProt P51812); conditions: at 1 µM
[8] = target: Ribosomal protein S6 kinase alpha-2 (Homo sapiens) (UniProt Q15349); conditions: at 0.1 µM
Ribosomal protein S6 kinase alpha-2 (Homo sapiens), sequence (Q15349 whole entry): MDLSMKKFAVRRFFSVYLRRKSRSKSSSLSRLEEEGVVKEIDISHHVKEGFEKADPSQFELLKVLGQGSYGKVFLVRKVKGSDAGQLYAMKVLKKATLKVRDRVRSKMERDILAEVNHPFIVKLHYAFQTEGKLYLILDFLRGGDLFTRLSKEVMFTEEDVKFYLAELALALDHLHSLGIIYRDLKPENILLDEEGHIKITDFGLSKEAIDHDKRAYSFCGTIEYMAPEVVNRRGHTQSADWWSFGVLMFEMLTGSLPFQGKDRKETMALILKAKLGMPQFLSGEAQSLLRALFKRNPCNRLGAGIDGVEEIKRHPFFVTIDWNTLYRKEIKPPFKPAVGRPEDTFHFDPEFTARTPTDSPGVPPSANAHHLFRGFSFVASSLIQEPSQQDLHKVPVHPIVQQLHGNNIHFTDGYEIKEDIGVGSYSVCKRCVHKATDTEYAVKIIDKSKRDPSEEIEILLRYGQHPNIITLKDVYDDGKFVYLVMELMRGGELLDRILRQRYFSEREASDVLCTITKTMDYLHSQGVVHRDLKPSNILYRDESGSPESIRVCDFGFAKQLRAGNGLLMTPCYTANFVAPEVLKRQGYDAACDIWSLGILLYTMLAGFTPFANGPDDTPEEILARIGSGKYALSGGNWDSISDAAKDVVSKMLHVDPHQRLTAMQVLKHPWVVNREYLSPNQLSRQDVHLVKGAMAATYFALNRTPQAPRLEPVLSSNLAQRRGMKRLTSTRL

[9] = target: Ribosomal protein S6 kinase alpha-2 (Homo sapiens) (UniProt Q15349); conditions: at 1 µM
[10] = target: Ribosomal protein S6 kinase alpha-6 (Homo sapiens) (UniProt Q9UK32); conditions: at 0.1 µM
[11] = target: Ribosomal protein S6 kinase alpha-6 (Homo sapiens) (UniProt Q9UK32); conditions: at 1 µM
[12] = target: T1, Serine/threonine-protein kinase Sgk1 (Homo sapiens) (UniProt O00141); conditions: at 0.1 µM
T1 sequence (whole entry): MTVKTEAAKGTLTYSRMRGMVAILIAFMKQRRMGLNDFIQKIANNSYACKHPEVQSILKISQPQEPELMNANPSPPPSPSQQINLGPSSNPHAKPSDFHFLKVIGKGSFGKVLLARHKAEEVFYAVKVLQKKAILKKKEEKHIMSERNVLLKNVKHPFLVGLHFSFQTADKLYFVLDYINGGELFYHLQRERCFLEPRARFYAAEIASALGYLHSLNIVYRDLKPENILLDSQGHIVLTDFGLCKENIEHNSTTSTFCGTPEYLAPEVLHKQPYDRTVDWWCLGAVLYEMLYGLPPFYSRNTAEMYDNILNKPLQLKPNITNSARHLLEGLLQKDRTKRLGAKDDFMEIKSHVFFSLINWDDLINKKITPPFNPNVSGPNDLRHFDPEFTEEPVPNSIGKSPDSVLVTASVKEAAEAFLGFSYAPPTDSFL

[13] = target: T1, Serine/threonine-protein kinase Sgk1 (Homo sapiens); conditions: at 1 µM
[14] = target: T2, Serine/threonine-protein kinase Sgk2 (Homo sapiens) (UniProt Q9HBY8); conditions: at 0.1 µM
T2 sequence (whole entry): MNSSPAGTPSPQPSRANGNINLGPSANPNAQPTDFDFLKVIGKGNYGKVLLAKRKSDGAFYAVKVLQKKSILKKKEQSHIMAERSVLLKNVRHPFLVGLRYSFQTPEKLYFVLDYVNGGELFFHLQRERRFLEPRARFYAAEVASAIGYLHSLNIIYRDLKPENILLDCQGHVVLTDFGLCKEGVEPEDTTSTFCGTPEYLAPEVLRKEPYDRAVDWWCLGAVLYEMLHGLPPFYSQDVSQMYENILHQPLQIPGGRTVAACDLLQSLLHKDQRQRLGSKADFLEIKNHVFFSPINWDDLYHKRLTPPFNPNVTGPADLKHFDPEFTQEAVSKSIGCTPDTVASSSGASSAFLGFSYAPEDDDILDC

[15] = target: T2, Serine/threonine-protein kinase Sgk2 (Homo sapiens); conditions: at 1 µM
[16] = target: T3, Serine/threonine-protein kinase Sgk3 (Homo sapiens) (UniProt Q96BR1); conditions: at 0.1 µM
T3 sequence (whole entry): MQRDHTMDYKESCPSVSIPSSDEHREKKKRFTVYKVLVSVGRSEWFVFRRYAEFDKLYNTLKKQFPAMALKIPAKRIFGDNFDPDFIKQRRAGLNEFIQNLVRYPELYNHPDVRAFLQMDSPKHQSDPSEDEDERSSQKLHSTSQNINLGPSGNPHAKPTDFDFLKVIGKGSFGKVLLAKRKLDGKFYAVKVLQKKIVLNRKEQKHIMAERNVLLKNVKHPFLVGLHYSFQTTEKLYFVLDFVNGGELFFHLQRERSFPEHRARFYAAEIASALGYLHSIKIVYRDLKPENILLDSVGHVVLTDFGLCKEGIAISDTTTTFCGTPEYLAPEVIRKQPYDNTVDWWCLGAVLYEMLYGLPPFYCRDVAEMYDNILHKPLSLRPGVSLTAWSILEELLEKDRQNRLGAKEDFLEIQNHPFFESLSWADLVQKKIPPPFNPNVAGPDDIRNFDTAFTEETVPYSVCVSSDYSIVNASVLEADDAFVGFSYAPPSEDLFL

[17] = target: T3, Serine/threonine-protein kinase Sgk3 (Homo sapiens); conditions: at 1 µM
[18] = target: 5'-AMP-activated protein kinase catalytic subunit alpha-1 (Homo sapiens) (UniProt Q13131); conditions: at 0.1 µM
[19] = target: 5'-AMP-activated protein kinase catalytic subunit alpha-1 (Homo sapiens) (UniProt Q13131); conditions: at 1 µM
[20] = target: 5'-AMP-activated protein kinase catalytic subunit alpha-2 (Homo sapiens) (UniProt P54646); conditions: at 0.1 µM;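 note: mean inhibition measured on the AMPK complex of alpha2, beta1 and gamma1 subunits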
5'-AMP-activated protein kinase catalytic subunit alpha-2 (Homo sapiens), sequence (P54646 whole entry, looked up): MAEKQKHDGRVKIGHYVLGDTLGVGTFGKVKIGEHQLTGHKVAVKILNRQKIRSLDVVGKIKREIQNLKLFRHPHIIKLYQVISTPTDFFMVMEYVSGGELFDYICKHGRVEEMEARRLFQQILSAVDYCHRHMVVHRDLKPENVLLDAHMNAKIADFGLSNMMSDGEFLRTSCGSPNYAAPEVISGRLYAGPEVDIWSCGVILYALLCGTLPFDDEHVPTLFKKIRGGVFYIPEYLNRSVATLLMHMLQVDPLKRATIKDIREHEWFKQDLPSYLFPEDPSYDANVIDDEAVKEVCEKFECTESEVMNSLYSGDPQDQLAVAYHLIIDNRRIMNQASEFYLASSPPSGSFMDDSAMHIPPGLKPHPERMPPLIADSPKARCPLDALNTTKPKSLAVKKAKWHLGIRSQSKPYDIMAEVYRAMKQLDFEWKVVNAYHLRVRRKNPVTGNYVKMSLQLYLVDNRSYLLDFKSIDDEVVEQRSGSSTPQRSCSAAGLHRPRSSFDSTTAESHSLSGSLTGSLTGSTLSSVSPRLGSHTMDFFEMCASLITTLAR

Rho-associated protein kinase 1 (Homo sapiens), sequence (Q13464 2-1354 limits assumed): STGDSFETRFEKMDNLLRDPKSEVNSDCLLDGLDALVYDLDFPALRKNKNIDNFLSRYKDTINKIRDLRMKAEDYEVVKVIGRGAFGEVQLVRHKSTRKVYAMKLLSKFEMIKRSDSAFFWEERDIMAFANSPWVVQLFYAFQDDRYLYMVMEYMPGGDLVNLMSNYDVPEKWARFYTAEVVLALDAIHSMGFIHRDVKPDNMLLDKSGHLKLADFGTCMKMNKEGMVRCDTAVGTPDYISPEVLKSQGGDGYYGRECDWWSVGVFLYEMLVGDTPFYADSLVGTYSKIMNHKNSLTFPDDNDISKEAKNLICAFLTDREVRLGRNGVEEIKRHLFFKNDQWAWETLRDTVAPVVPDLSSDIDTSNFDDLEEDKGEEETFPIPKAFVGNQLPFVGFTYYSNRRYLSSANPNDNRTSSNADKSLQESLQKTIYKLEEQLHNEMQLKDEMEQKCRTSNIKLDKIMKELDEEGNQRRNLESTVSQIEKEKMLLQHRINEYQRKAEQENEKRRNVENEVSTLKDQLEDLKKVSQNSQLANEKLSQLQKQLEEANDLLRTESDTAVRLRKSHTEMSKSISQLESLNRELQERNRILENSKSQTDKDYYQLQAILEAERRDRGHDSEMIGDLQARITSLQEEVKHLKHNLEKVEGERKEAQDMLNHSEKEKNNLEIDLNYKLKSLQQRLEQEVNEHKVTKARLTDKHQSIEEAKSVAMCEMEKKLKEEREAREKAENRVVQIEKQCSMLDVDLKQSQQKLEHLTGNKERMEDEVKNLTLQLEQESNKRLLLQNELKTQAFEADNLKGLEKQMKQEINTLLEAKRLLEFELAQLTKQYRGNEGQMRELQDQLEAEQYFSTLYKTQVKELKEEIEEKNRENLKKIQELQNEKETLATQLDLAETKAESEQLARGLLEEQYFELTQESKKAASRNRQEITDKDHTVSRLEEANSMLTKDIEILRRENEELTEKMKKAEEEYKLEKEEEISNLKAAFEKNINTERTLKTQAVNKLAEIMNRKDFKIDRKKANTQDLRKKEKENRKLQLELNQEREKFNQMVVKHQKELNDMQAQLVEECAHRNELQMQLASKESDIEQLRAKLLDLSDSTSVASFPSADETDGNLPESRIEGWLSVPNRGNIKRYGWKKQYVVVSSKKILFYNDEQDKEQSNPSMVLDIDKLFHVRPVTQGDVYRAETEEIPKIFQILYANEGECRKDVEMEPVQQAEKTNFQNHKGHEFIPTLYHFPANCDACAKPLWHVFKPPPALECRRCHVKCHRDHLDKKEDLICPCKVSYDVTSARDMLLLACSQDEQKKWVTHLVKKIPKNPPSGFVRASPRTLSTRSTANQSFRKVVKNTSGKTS
Rho-associated protein kinase 2 (Homo sapiens), sequence (O75116 whole entry, looked up): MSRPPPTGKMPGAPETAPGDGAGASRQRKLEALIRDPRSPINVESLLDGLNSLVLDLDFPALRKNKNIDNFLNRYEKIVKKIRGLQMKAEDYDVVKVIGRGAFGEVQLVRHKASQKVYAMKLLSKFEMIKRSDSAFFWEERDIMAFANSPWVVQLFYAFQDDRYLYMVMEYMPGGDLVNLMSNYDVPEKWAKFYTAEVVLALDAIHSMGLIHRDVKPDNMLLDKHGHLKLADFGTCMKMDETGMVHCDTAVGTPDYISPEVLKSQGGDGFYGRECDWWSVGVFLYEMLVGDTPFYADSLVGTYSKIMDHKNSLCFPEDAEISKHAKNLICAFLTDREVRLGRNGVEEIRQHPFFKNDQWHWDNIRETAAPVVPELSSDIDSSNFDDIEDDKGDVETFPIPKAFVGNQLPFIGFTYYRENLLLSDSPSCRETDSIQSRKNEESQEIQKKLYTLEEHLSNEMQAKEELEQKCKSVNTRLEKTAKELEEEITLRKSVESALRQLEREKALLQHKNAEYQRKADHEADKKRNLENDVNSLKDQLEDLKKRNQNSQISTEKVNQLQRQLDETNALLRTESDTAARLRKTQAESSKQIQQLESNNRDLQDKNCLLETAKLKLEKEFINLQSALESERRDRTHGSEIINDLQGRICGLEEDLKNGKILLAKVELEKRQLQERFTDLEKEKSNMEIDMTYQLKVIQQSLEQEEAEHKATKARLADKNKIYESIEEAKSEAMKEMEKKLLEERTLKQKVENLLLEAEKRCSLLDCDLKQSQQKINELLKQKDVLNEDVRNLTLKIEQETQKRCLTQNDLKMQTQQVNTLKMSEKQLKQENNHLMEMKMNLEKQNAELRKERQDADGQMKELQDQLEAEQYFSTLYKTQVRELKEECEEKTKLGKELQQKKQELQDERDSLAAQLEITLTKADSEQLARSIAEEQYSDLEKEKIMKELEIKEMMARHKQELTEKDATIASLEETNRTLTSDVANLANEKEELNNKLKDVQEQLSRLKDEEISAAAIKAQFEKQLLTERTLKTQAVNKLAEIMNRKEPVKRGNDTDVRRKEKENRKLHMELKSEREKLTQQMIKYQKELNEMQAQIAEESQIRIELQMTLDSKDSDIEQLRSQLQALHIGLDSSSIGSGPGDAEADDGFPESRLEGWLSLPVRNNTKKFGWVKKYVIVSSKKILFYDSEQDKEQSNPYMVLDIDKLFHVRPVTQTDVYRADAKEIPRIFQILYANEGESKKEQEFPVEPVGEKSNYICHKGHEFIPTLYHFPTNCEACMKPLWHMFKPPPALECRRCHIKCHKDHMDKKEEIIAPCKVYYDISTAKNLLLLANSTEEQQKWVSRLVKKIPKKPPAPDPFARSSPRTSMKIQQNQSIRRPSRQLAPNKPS

SMILES	inhibition [1] [%]	inhibition [2] [%]	inhibition [3] [%]	inhibition [4] [%]	inhibition [5] [%]	inhibition [6] [%]	inhibition [7] [%]	inhibition [8] [%]	inhibition [9] [%]	inhibition [10] [%]	inhibition [11] [%]	inhibition [12] [%]	inhibition [13] [%]	inhibition [14] [%]	inhibition [15] [%]	inhibition [16] [%]	inhibition [17] [%]	inhibition [18] [%]	inhibition [19] [%]	inhibition [20] [%]
NC(=O)c1cccc(Nc2nccc(Nc3cccc4[nH]ncc34)n2)c1	7.57	1.22	13.4	-0.17	7.69	-0.11	8.36	-1.89	2.72	0.56	9.04	-1.84	1.71	-4.35	-0.81	-4.06	-1.36	3.35	18.5	2.4
CCc1cccc(NC(=O)Nc2ccc(Oc3ccc4nc(NC(=O)OC)[nH]c4c3)cc2)c1	18.3	5.32	8.2	1.07	1.59	0.58	0.96	1.52	1.5	-0.02	1.25	0.38	1.59	3.74	-0.81	5.12	3.61	1.46	0.41	-5.13
[O-][S+]1CCN(Cc2ccc(-c3ccc4ncnc(Nc5ccc(OCc6ccccc6)c(F)c5)c4c3)o2)CC1	1.51	0.14	0.33	-0.15	-0.56	-0.51	-0.78	1.48	1.83	0.96	0.29	1.32	0.95	1.18	-1.29	0.74	2.23	0.77	-0.08	0.83
COc1ccc2cc(-c3c(-c4ccncc4)nc(-c4ccc([S+](C)[O-])cc4)n3C)ccc2c1 (stereo not given)	0.63	2.12	-0.11	0.79	0.09	1.33	0.81	2.14	3.12	0.84	1.25	1.97	0.68	2.93	-0.04	2.63	4.38	3.11	1.29	1.9
Fc1cccc(COc2ccc(Nc3ncnc4sc(-c5cccs5)cc34)cc2Cl)c1	2.28	0.99	1.7	-0.29	-0.48	-1.22	-0.28	0.38	1.25	-0.01	0.4	1.05	0.86	0.37	0.66	0.04	-0.58	0.51	0.48	2.89
Nc1nc(-c2ccc3c(c2)C(=Cc2cc(Br)c(O)c(Br)c2)C(=O)N3)cs1	-0.02	-0.52	2.2	-0.32	4.1	-0.26	1.6	-0.77	1.44	-0.07	2.87	0.99	0.56	0.38	2.1	-0.67	-0.04	-0.3	6.79	3.28
